High-throughput results from PubChem BioAssay.
An excerpt weighted towards active compounds, which were near 2.4% of everything screened.
Pol kappa inh = DNA polymerase kappa (human) inhibition | Q9UBT6 | purified Pol kappa, fluorescent DNA synthesis assay, 10 min | Potency, µM (doses to about 107 µM), hits mostly inhibitors | hit rate 0.53% among 400,000
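10 nM Pol kappa was preincubated with compounds for 15 min at room temperature. Reaction started with 50 nM (final) substrate. Fluorescence read kinetically at 0 and 10 min.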
POLI inh = inhibitors of human DNA polymerase iota; Q9UNA4; Pol iota fluorescent replication assay, 10 min; Potency, µM (highest dose often 115 µM), most hits filed as inhibitors; hit rate 1% among 390,000; AID 588590
Target sequence (Q9UNA4 whole entry, looked up): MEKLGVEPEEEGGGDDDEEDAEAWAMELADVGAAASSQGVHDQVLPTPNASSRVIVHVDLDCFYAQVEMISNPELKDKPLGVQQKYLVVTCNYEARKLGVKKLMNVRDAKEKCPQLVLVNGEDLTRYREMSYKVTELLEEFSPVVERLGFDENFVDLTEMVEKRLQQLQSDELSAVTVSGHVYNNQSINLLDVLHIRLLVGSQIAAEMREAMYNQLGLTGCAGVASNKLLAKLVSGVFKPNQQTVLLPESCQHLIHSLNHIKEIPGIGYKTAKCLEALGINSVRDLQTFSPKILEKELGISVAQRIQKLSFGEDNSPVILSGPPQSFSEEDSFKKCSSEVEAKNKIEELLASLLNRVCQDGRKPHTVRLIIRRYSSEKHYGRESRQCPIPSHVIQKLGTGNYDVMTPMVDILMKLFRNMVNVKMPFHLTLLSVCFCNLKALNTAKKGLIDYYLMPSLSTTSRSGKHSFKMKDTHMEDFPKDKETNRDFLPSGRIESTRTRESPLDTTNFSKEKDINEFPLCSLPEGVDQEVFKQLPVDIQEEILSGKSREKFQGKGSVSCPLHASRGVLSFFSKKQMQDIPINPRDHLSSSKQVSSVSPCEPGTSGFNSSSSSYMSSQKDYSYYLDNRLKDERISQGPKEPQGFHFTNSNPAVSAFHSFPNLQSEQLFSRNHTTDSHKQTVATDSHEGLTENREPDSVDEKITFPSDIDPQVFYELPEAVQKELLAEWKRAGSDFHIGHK
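Pol iota at 10 nM preincubated 15 min with compounds at room temperature; reaction started with fluorescent substrate, 50 nM final. Fluorescence read kinetically at 0 and 10 min; buffer-only wells as negative control.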
Pol beta inh = blocks human DNA polymerase beta activity | P06746 | Pol beta primer extension/strand displacement, fluorescence kinetic | Potency, µM (top dose mostly 114 µM), most hits filed as inhibitors | hit rate 1.3% among 340,000
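Values derive from four-parameter Hill fits of normalized kinetic data: reads at 0 and 10 min following addition of 50 nM substrate to 10 nM Pol beta preincubated 15 min with compound.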
POLH inh = DNA polymerase eta (human) inhibition; recombinant Pol eta, fluorescent DNA replication assay; Potency, µM (top dose mostly 114 µM), most hits filed as inhibitors; Q9Y253; AID 588591; hit rate 1.2% among 390,000
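Fluorescent replication assay: 50 nM final substrate added after a 15 min room-temperature compound preincubation with 10 nM enzyme. Signal taken at 0 min and again at 10 min.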
FEN1 inh = inhibitors of human flap endonuclease 1. P39748. Recombinant FEN1 flap cleavage, fluorescence, 15 min. Potency, µM (doses to about 114 µM), most hits filed as inhibitors. hit rate 0.35% among 390,000; note: nearly all actives have a fitted effect of over 65% in size
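Steps: FEN1 (10 nM) dispensed; compound added by pin tool; 15 min at room temperature; substrate added to 50 nM final; reads at 0 min and 15 min; data normalized and fitted (four-parameter Hill).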
WRN helicase inh = blocks human WRN helicase. Potency, µM (top dose mostly 114 µM), hits mostly inhibitors. Q14191. WRN helicase unwinding, fluorescent forked duplex, kinetic. hit rate 0.46% among 360,000; note: nearly all actives have a fitted effect of over 55% in size
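WRN at 20 nM final preincubated with compound 15 min at room temperature; reaction started with 100 nM fluorophore/quencher forked duplex oligonucleotide and 2 mM ATP final. Unwinding followed kinetically by red fluorescence (ex 525, em 598 nm).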
Hits are given with their value; n = inactive; u = inconclusive; x = no result given; ! = a repeat was not active; [ ] = another dose, or the depositor's remark. Calls come from the whole dose curve; as a rule, active = well fitted curve in the direction sought with a large enough effect; inconclusive = small, poorly fitted or top-dose-only effect, or another doubt; inactive = no such curve, though single readings can be large; an effect the other way counts as inactive or inconclusive.

SMILES	Pol kappa inh	POLI inh	Pol beta inh	POLH inh	FEN1 inh	WRN helicase inh
Cc1ccc(NC(=O)c2cc3ccccc3oc2=N)cc1	n	u	n	n	n	n
CSc1nc(NCc2ccco2)c2sc3nc(C(C)C)c4c(c3c2n1)CC(C)(C)OC4	n	n	n	n	n	n
Cc1ccc2nc3c(cc2c1)c(C)nn3-c1ccccc1	n	n	n	n	n	n
O=C1OCCC1Sc1nc2ccccc2c(=O)n1-c1ccc(F)cc1 (configuration not stated)	n	n	n	n	n	n
O=C(/C=C/c1ccco1)Nc1cc(Cl)ccc1C(=O)O	u	u	22.4µM	10µM	n	n
COc1ccc2cc(CNc3ccccc3)c(=O)n(CC(=O)Nc3ccc(C(C)=O)cc3)c2c1	n	n	n	n	n	x
CC1CC1C(=O)OCC(=O)Nc1ccc2[nH]c(=O)[nH]c2c1 (configuration not stated)	n	40µM	25µM	50µM	n	n
c1nc(NCCN2CCOCC2)c2cc(-c3ccc4c(c3)OCO4)ccc2n1	n	x	x	x	x	x
CCOC(=O)c1c(NC(=O)C(C)Oc2ccccc2F)sc(C(C)=O)c1C (configuration not stated)	n	n	n	n	n	x
Cc1cc(-c2csc(NC(=O)c3ccc(=O)n(C)n3)n2)c(C)n1CC1CCCO1 (configuration not stated)	u	11.2µM	n	u	n	n
CC(=O)Nc1ccc(S(=O)(=O)N(C)CC(=O)OCC(=O)N2CCCCCC2)cc1	n	n	n	n	n	n
CC1=C(c2ccc(F)cc2)S(=O)(=O)N=C1N1CCC(C(=O)NCCc2ccco2)CC1	n	n	25µM	x	n	x
Cc1[nH]nc2c1C(c1ccc(-c3ccccc3C#N)o1)C(C#N)=C(N)O2 (configuration not stated)	n	n	56µM	n	n	n
COc1ccc2cc(C(=O)Nc3ccccc3)sc(=O)c2c1OC	u	n	22µM	u	n	n
CCOc1ccc(NC(=O)CN(C)C(=O)c2cc(-c3ccco3)nc3ccccc23)cc1OCC	n	n	x	n	n	n
O=C(C[N+]1(CCO)CCOCC1)c1cccs1	n	n	x	x	n	x
CCCCCCCCCC(=O)O	n	n	x	n	n	n
CCOc1cc(-c2ccc(OC(=O)c3ccc(OC)cc3)c(OC)c2)cc(=O)c2c(C)oc(C)c12	n	u	n	n	n	x
COCCCNC(=O)CSc1ccsc1[N+](=O)[O-]	u	u	n	45µM	n	n[11.6 µM]
Clc1ccc(N=c2ssnc2Cl)nc1	n	n	n	n	u	n
CCC(CO)Oc1cc(NCc2ccc(O)cc2)c2ncn(C(C)C)c2c1 (configuration not stated)	n	n	x	n	n	n
CCCc1cc(=O)oc2c(CN3CCCC3)c(O)ccc12	n	n	n	n	n	n
CCCCN(CC)C(=O)Cc1c(C(=O)O)[nH]c2ccc(Cl)cc12	n	n	n	n	n	n
CCC(CC)NC(=O)Cc1ccc(S(=O)(=O)N2CCOCC2)s1	n	u	u	10µM	n	n
Cn1c(N)nc2nc[nH]c2c1=S	n	n	x	n	n	n
SMILES	Pol kappa inh	POLI inh	Pol beta inh	POLH inh	FEN1 inh	WRN helicase inh
CN(C)c1ccccc1-c1cc(NC=O)c2ncc(-c3cccc(C(F)(F)F)c3)n2c1	x	x	x	x	x	n
Cc1c(NS(=O)(=O)c2cccc(C(=O)O)c2)c(=O)n(-c2ccccc2)n1C	n	50µM!	n	n	n	n
CN(C)Cc1c(O)ccc2c(=O)c(-c3ccc(Cl)cc3)coc12	n	n	n	n	n	n
COCc1cc(C)nc(OCC(=O)N/N=C/c2ccc(-c3cccc([N+](=O)[O-])c3)o2)c1C#N	x	x	n	x	x	x
O=C(Nc1ccccc1Cl)c1cc(C2CCCN(C(=O)c3cccc(O)c3)C2)on1 (configuration not stated)	x	x	x	x	x	n
COc1ccccc1/C=C(/CC(=O)NCc1ccc(F)cc1)c1nc2ccccc2s1	n	u	44.7µM	u	n	n
O=C(O)c1cccc(-n2sc3ccccc3c2=O)c1	n	u	x	n	20µM	n[11.6 µM]
Cc1cc(/C=N/NC(=O)c2cccc(N(C)C)c2)c(C)n1-c1cc(C(=O)O)cc(C(=O)O)c1	32µM	10µM	18µM	20µM	u	u
CCCOc1ccc(C2C(C(=O)c3ccc(C)o3)=C(O)C(=O)N2Cc2ccco2)cc1 (configuration not stated)	n	u	39.8µM	n	n	n
COc1ccc(CN(C)C(=O)CCC(=O)N2CCN(S(=O)(=O)c3ccc(Cl)cc3)CC2)c(OC)c1	n	n	x	n	n	n
CCCCCCCCNCCS(=O)(=O)NCc1ccc(OC)cc1	n	n	x	n	n	n
Cc1c(Cl)cccc1NC(=O)Cn1cc2c(n1)CCCC2	n	n	n	n	n	x
C=C(CCC12O[C@H](C(=O)O)[C@@](O)(C(=O)O)[C@](C(=O)O)(O1)[C@H](OC(=O)/C=C/[C@@H](C)C[C@@H](C)CC)[C@H]2O)[C@@H](OC(C)=O)[C@H](C)Cc1ccccc1	3.55µM	x	x	x	x	x
O=C(CSC1=NCCS1)Nc1nc2c(s1)CCCC2	n	n	56.2µM	n	n	n
CN(C)/C=C/C(=O)c1ccc(-c2ccc(Cl)cc2Cl)o1	n	n	32µM	n	n	n
COC(=O)CCCc1nc2ccccc2s1	n	n	n	n	n	n
CCCCCCCCCCCCCCOc1ccc(C(=O)O)o1	12µM	x	x	x	x	x
Cc1cccc(Nc2nn3c(=O)c4cc5c(cc4nc3s2)OCO5)c1	n	n	3.2µM	n	n	x
NC(=O)N(CCC(=O)O)c1ccccc1	n	n	20µM	u	n	n
COc1ccc(NC(=O)Cn2c(=O)n(CCCCCC(=O)NCc3ccc4c(c3)OCO4)c(=O)c3sccc32)cc1Cl	n	n	n	n	89µM	x
COc1ccc(CNC(=O)c2cc(-c3ccc(OC)c(OC)c3)nc3n[nH]c(-c4ccc(C)cc4)c23)cc1	n	n	n	n	n	x
Cn1c(=O)oc2cc(S(=O)(=O)CCC(=O)N3CCN(c4cccc(Cl)c4)CC3)ccc21	n	n	n	n	n	x
O=S(=O)(Cc1noc(-c2ccc(Cl)cc2)n1)Cc1ccco1	u	50µM	14µM	n	n	n
O=C(O)/C(=C\c1cccc([N+](=O)[O-])c1)c1ccc(S(=O)(=O)N2CCCCC2)s1	n	u	25µM	u	n	n
CCC(CO)Oc1cc(NC(=O)c2ccc(N)cc2)c2ncn(C(C)C)c2c1 (configuration not stated)	n	u	x	89µM	n	n
